# Measurements reported in PubChem BioAssay AID1159580 (chemical genetic matrix, 2015).
# Several values for one entry are separate records, joined by “and”; a condition that tells them apart may be missing. Equal entries are not always repeated. In all, about 5,500 compounds went through this assay and about 2,000 (36%) were called active. About 18% were inconclusive and are not listed. The list shows a part of the results. A number with no mark means an inactive call. No stated cut-off is given here; in the data, active means normalized growth mostly below about 0.91 (no sharp cut-off); inconclusive means no clear call, values can overlap the other calls; inactive means mostly above about 0.92.
# Experiment: chemical genetic growth profiling, strain panel (AID 1159580);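 further: tested at 20 µM; growth read once vehicle control cultures reached saturation at 30 °C; 1 = growth at the plate median or of vehicle wells; lower values mean less growth of the strain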
# Details: S. cerevisiae deletion strains, growth OD
smiles,measurement,setting,value
CC(C)=CCC1=C(O)c2ccccc2C(=O)C1=O,normalized growth,"locus YAL013W, strain DEP1, hits give low values",0.949
same,normalized growth,"locus YAL021C, strain ccr4, hits give low values",0.748 (active)
same,normalized growth,"locus YAL026C, strain drs2, hits give low values",0.472 (active)
same,normalized growth,"locus YAL030W, strain snc1, hits give low values",0.799 (active)
same,normalized growth,"locus YBL061C, strain skt5, hits give low values",0.774 (active)
same,normalized growth,"locus YBR009C, strain hhf1, hits give low values",0.804 (active)
same,normalized growth,"locus YBR021W, strain FUR4, hits give low values",1.05
same,normalized growth,"locus YBR023C, strain chs3, hits give low values",0.749 (active)
same,normalized growth,"locus YBR171W, strain sec66, hits give low values",0.707 (active)
same,normalized growth,"locus YBR229C, strain ROT2, hits give low values",0.963
same,normalized growth,"locus YBR231C, strain swc5, hits give low values",0.718 (active)
same,normalized growth,"locus YBR279W, strain paf1, hits give low values",0.76 (active)
same,normalized growth,"locus YCL011C, strain gbp2, hits give low values",0.795 (active)
same,normalized growth,"locus YCL016C, strain dcc1, hits give low values",0.762 (active)
same,normalized growth,"locus YCL029C, strain bik1, hits give low values",0.899 (active)
same,normalized growth,"locus YCL069W, strain vba3, hits give low values",0.675 (active)
same,normalized growth,"locus YCR088W, strain abp1, hits give low values",0.799 (active)
same,normalized growth,"locus YDL005C, strain med2, hits give low values",0.759 (active)
same,normalized growth,"locus YDL035C, strain GPR1, hits give low values",0.97
same,normalized growth,"locus YDL040C, strain nat1, hits give low values",0.843 (active)
same,normalized growth,"locus YDL074C, strain BRE1, hits give low values",0.994
same,normalized growth,"locus YDL101C, strain DUN1, hits give low values",0.951
same,normalized growth,"locus YDL134C, strain PPH21, hits give low values",0.958
same,normalized growth,"locus YDL185W, strain tfp1, hits give low values",0.86 (active)
same,normalized growth,"locus YDL192W, strain arf1, hits give low values",0.896 (active)
same,normalized growth,"locus YDR001C, strain nth1, hits give low values",0.816 (active)
same,normalized growth,"locus YDR069C, strain doa4, hits give low values",0.719 (active)
same,normalized growth,"locus YDR101C, strain arx1, hits give low values",0.941
same,normalized growth,"locus YDR137W, strain rgp1, hits give low values",0.328 (active)
same,normalized growth,"locus YDR150W, strain NUM1, hits give low values",0.934
same,normalized growth,"locus YDR159W, strain sac3, hits give low values",0.549 (active)
same,normalized growth,"locus YDR162C, strain NBP2, hits give low values",0.872
same,normalized growth,"locus YDR195W, strain ref2",0.976
same,normalized growth,"locus YDR297W, strain sur2, hits give low values",0.832 (active)
same,normalized growth,"locus YDR318W, strain mcm21, hits give low values",0.902 (active)
same,normalized growth,"locus YDR334W, strain swr1, hits give low values",0.795 (active)
same,normalized growth,"locus YDR335W, strain msn5, hits give low values",0.514 (active)
same,normalized growth,"locus YDR388W, hits give low values",0.928 (active)
same,normalized growth,"locus YDR392W, strain spt3, hits give low values",0.703 (active)
same,normalized growth,"locus YDR502C, strain sam2, hits give low values",0.968
same,normalized growth,"locus YEL003W, strain gim4, hits give low values",0.788 (active)
same,normalized growth,"locus YEL037C, strain rad23, hits give low values",0.825 (active)
same,normalized growth,"locus YEL061C, strain CIN8 (second series), hits give low values",0.799 (active)
same,normalized growth,"locus YEL061C, strain CIN8, hits give low values",0.932
same,normalized growth,"locus YER015W, strain faa2, hits give low values",0.648 (active)
same,normalized growth,"locus YER016W, strain bim1, hits give low values",0.635 (active)
same,normalized growth,"locus YER110C, hits give low values",0.96
same,normalized growth,"locus YER111C, strain swi4, hits give low values",0.564 (active)
same,normalized growth,"locus YER155C, strain BEM2 (second series), hits give low values",0.792 (active)
same,normalized growth,"locus YER155C, strain BEM2, hits give low values",0.962
same,normalized growth,"locus YER167W, strain BCK2, hits give low values",0.956
same,normalized growth,"locus YFR010W, strain ubp6, hits give low values",0.752 (active)
same,normalized growth,"locus YGL078C, strain dbp3, hits give low values",0.914 (active)
same,normalized growth,"locus YGL086W, strain mad1, hits give low values",0.879 (active)
same,normalized growth,"locus YGL167C, strain pmr1, hits give low values",0.0913 (active)
same,normalized growth,"locus YGL173C, strain kem1, hits give low values",0.745 (active)
same,normalized growth,"locus YGL227W, strain vid30, hits give low values",0.767 (active)
same,normalized growth,"locus YGL240W, strain doc1, hits give low values",0.924
same,normalized growth,"locus YGL248W, strain PDE1, hits give low values",0.964
same,normalized growth,"locus YGL253W, strain hxk2, hits give low values",0.592 (active)
same,normalized growth,"locus YGR078C, strain PAC10, hits give low values",0.986
same,normalized growth,"locus YGR135W, strain pre9, hits give low values",0.953
same,normalized growth,"locus YGR229C, strain SMI1, hits give low values",0.992
same,normalized growth,"locus YGR252W, strain gcn5, hits give low values",1
same,normalized growth,"locus YHR013C, strain ard1, hits give low values",0.904
same,normalized growth,"locus YHR027C, strain rpn1, hits give low values",0.537 (active)
same,normalized growth,"locus YHR030C, strain SLT2, hits give low values",0.936 and 0.964
same,normalized growth,"locus YHR079C, strain IRE1 (second series), hits give low values",0.941
same,normalized growth,"locus YHR079C, strain IRE1, hits give low values",0.961
same,normalized growth,"locus YHR094C, strain hxt1, hits give low values",0.96
same,normalized growth,"locus YHR129C, strain ARP1, hits give low values",0.952
same,normalized growth,"locus YHR142W, strain chs7, hits give low values",0.421 (active)
same,normalized growth,"locus YHR200W, strain rpn10, hits give low values",0.932
same,normalized growth,"locus YIL066C, strain RNR3, hits give low values",0.965
same,normalized growth,"locus YIL073C, strain SPO22, hits give low values",0.824
same,normalized growth,"locus YIL125W, strain kgd1, hits give low values",0.93 (active)
same,normalized growth,"locus YIR030C, strain dcg1, hits give low values",0.945
same,normalized growth,"locus YJL092W, strain hpr5, hits give low values",0.793 (active)
same,normalized growth,"locus YJL095W, strain BCK1 (second series), hits give low values",0.675 (active)
same,normalized growth,"locus YJL095W, strain BCK1, hits give low values",0.944 and 0.936
same,normalized growth,"locus YJL115W, strain asf1, hits give low values",0.861 (active)
same,normalized growth,"locus YJL129C, strain trk1, hits give low values",0.554 (active)
same,normalized growth,"locus YJL134W, strain LCB3, hits give low values",0.95
same,normalized growth,"locus YJL154C, strain vps35, hits give low values",0.815 (active)
same,normalized growth,"locus YJL164C, strain tpk1, hits give low values",0.775 (active)
same,normalized growth,"locus YJL166W, strain qcr8, hits give low values",0.714 (active)
same,normalized growth,"locus YJL168C, strain set2, hits give low values",0.95
same,normalized growth,"locus YJL187C, strain SWE1 (second series), hits give low values",0.957
same,normalized growth,"locus YJL187C, strain SWE1, hits give low values",0.789 (active)
same,normalized growth,"locus YJR043C, strain POL32, hits give low values",1.04
same,normalized growth,"locus YJR066W, strain TOR1, hits give low values",0.875
